High-throughput results from PubChem.
Sampled rows, rich in hits. Any-hit rate of the full collection: about 2.9%.
PAFAH1B2 FP inh = PAFAH1B2 enzyme inhibitors, primary screen, biochemical, fluorescence polarization, human; Platelet-activating factor acetylhydrolase IB subunit alpha2 (Homo sapiens), P68402; recombinant PAFAH1B2, FP-rhodamine activity probe; inhibition, % at 3.39 µM; 1.2% of 340,000 active; AID 492953, 2010;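 active = inhibition above the mean of all tested compounds plus 3 SD, cut at about 24% in these data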;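 also: 0% = enzyme with DMSO and 100% = wells lacking PAFAH1B2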
Target sequence (P68402 whole entry, looked up): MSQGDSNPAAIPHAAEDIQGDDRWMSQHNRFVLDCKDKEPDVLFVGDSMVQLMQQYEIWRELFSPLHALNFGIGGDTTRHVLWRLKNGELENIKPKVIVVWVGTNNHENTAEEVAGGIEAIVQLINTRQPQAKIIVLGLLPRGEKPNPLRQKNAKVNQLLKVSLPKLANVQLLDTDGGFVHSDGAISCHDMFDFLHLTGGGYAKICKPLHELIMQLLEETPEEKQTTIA
ZTA counter = counter-screen for EBNA-1 inhibitors: inhibitors of Epstein-Barr virus ZTA; inhibition, % at 11 µM; ZTA-DNA binding, fluorescence polarization; 0.15% of 320,000 active; AID 2234; in the data active = inhibition above about 33%
PAFAH1B3 FP inh = PAFAH1B3 enzyme inhibitors, primary screen, biochemical, fluorescence polarization, human; Platelet-activating factor acetylhydrolase IB subunit alpha1 (Homo sapiens), Q15102; 0.28% of 340,000 active; recombinant PAFAH1B3, FP-rhodamine probe; inhibition, % at 3.39 µM;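 active = inhibition above the screen-wide average of all tested compounds plus 3 SD, cut at about 25% in these data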;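 also: 0% = enzyme with DMSO only and 100% = wells lacking PAFAH1B3 protein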
Target sequence (Q15102 whole entry, looked up): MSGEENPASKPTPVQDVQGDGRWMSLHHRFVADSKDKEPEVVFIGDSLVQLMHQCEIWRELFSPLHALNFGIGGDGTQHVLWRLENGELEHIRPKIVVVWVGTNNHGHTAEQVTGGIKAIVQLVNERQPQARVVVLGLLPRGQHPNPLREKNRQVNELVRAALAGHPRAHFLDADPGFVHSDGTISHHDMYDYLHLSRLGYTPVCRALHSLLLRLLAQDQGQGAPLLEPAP
pPAFAH FP inh = pPAFAH enzyme inhibitors, primary screen, biochemical, fluorescence polarization, human | Platelet-activating factor acetylhydrolase (Homo sapiens), Q13093 | recombinant pPAFAH, FP-rhodamine probe fluorescence polarization | inhibition, % at 3.39 µM | 1.5% of 330,000 active;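 active = inhibition above the mean inhibition across the screen plus 3 SD, cut at about 25% in these data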;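 also: inhibitors block binding of the rhodamine activity-based probe so polarization drops; 0% = enzyme with DMSO and 100% = wells lacking pPAFAH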
EBNA-1 inhibitor = EBNA-1 DNA-binding inhibitors, primary screen, biochemical, fluorescence polarization | inhibition, % at 14.8 µM | 0.34% of 300,000 active; in the data active = inhibition above about 28%
PAFAH2 inh = PAFAH2 enzyme inhibitors, primary screen, biochemical, fluorescence polarization, human; AID 492956, 2010; recombinant PAFAH2, FP-rhodamine activity probe; Platelet-activating factor acetylhydrolase 2, cytoplasmic (Homo sapiens), Q99487; 0.99% of 340,000 active; inhibition, % at 3.39 µM;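 active = inhibition above the mean over all tested compounds plus 3 SD, cut at about 30% in these data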;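 also: inhibitors block probe labeling of enzyme so polarization drops; 0% = enzyme with DMSO and 100% = wells lacking PAFAH2 protein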
PAFAH2 FP conf = PAFAH2 enzyme inhibitors, confirmation, biochemical, fluorescence polarization, human; shares compounds with PAFAH2 inh; recombinant PAFAH2, FP-rhodamine activity probe; inhibition, % at 3.39 µM; 65% of 2,300 active;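 active = mean inhibition over three repeats above a set limit taken from the earlier primary screen, cut at about 30% in these data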;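 also: inhibitor blocks binding of rhodamine activity probe so polarization falls; 0% = enzyme with DMSO and 100% = wells lacking PAFAH2 protein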
* = called active by the depositor.

N#Cc1ccccc1NC(=O)COC(=O)c1ccc2c(c1)OCCO2 was read as PAFAH1B2 FP inh 1, ZTA counter 5, PAFAH1B3 FP inh 7, pPAFAH FP inh 13, EBNA-1 inhibitor 2, PAFAH2 inh 73* and PAFAH2 FP conf 69*.
Screening Cc1ccc(CNc2ccc3c(c2)nc(C)n3C)cc1 returned PAFAH1B2 FP inh 9, ZTA counter -9, PAFAH1B3 FP inh -2, pPAFAH FP inh -1, EBNA-1 inhibitor 2 and PAFAH2 inh -2.
Cc1ccc(NC2=C(NC(=O)c3ccccc3)C(=O)c3ccccc3C2=O)cc1Cl was read as PAFAH1B2 FP inh 9, ZTA counter -4, PAFAH1B3 FP inh 18, pPAFAH FP inh 6, EBNA-1 inhibitor 2 and PAFAH2 inh 12.
Screening O=C(NCc1cccnc1)c1ccc(-c2cccc(Cl)c2Cl)o1 returned PAFAH1B2 FP inh -3, ZTA counter 10, PAFAH1B3 FP inh 5, pPAFAH FP inh 8, EBNA-1 inhibitor 5 and PAFAH2 inh 3.
`COC(=O)CCC(=O)OC1(C)C(=O)C=C2C=C(C3CC3)N(C3CC3)C=C2C1=O` (centres undefined) gave PAFAH1B2 FP inh -2, ZTA counter -2, PAFAH1B3 FP inh 15, pPAFAH FP inh 3, EBNA-1 inhibitor 6 and PAFAH2 inh -5.
COc1ccc(N2CCC(CNC(=S)Nc3ccc(C)cc3C)C2)cc1 (centres undefined) was read as PAFAH1B2 FP inh -1, ZTA counter -7, PAFAH1B3 FP inh 4, pPAFAH FP inh -8, EBNA-1 inhibitor 6 and PAFAH2 inh 1.
For Cc1ccccc1NC(=O)Cc1nc(-c2c[nH]c(C(=O)N3CCCC3)c2)cs1 the results were PAFAH1B2 FP inh 3, ZTA counter 9, PAFAH1B3 FP inh -1, pPAFAH FP inh 23, PAFAH2 inh 40* and PAFAH2 FP conf 13.
O=C(NCc1ccc(Cl)cc1)c1cc2ccccc2oc1=O was read as PAFAH1B2 FP inh 1, PAFAH1B3 FP inh 1 and PAFAH2 inh 6.
Screening Cc1ccc2c(c1)c1c3n2CCCNC3CCC1 (centres undefined) returned PAFAH1B2 FP inh -1, ZTA counter 1, PAFAH1B3 FP inh 10, pPAFAH FP inh 0, EBNA-1 inhibitor -2 and PAFAH2 inh -5.
CC(NC(=O)COC(=O)/C=C/c1cccc(F)c1)c1ccccc1 (centres undefined) was read as PAFAH1B2 FP inh 9, PAFAH1B3 FP inh 0, pPAFAH FP inh 6, PAFAH2 inh 46* and PAFAH2 FP conf 34*.
O=C(COC(=O)c1ccc(O)cc1)Nc1ncc(Cl)cc1Cl was read as PAFAH1B2 FP inh 2, ZTA counter 3, PAFAH1B3 FP inh -1, pPAFAH FP inh 8, EBNA-1 inhibitor 1, PAFAH2 inh 38* and PAFAH2 FP conf 29.
Screening O=C(COC(=O)c1ccc2c(c1)OCO2)NCc1ccc(Cl)cc1 returned PAFAH1B2 FP inh 10, ZTA counter -4, PAFAH1B3 FP inh 4, pPAFAH FP inh 3, EBNA-1 inhibitor 12, PAFAH2 inh 44* and PAFAH2 FP conf 40*.
`COc1cc(/C=C/C(=O)OCC(=O)Nc2cc(S(=O)(=O)N3CCCCC3)ccc2C)ccc1O` gave PAFAH1B2 FP inh -2, ZTA counter 3, PAFAH1B3 FP inh -5, pPAFAH FP inh 12, EBNA-1 inhibitor 3, PAFAH2 inh 75* and PAFAH2 FP conf 79*.
Screening COc1ccc(N(CC(=O)N2CCN(c3ccc(F)cc3)CC2)S(=O)(=O)c2c(C)noc2C)cc1 returned PAFAH1B2 FP inh 5, ZTA counter -4, PAFAH1B3 FP inh 9, pPAFAH FP inh 0, EBNA-1 inhibitor -3 and PAFAH2 inh -9.
For COc1ccccc1CCNC(=O)CNC(=O)c1ccc2ccccc2c1 the results were PAFAH1B2 FP inh 4, ZTA counter 7, PAFAH1B3 FP inh -2, pPAFAH FP inh 5, EBNA-1 inhibitor 5 and PAFAH2 inh 3.
CC[N+](C)(C)CC/C=C1/c2ccccc2Sc2ccc(Cl)cc21 was read as ZTA counter 5, pPAFAH FP inh 1 and EBNA-1 inhibitor -6.
For Cc1nn(-c2ccccc2)c(C)c1NC(=O)COC(=O)c1ccccc1 the results were PAFAH1B2 FP inh 4, ZTA counter -2, PAFAH1B3 FP inh -1, pPAFAH FP inh 6 and PAFAH2 inh 19.
Cc1ccc(NC(=O)COC(=O)C2CC2)cc1Cl was read as PAFAH1B2 FP inh 2, ZTA counter 14, PAFAH1B3 FP inh -1, pPAFAH FP inh 10, PAFAH2 inh 79* and PAFAH2 FP conf 69*.
Screening CCn1ccnc1[C@@H]1C[C@H]2CN(c3ccccc3OC)C(=O)[C@]23CCCN13 returned PAFAH1B2 FP inh 4, ZTA counter -9, PAFAH1B3 FP inh 2, pPAFAH FP inh 6, EBNA-1 inhibitor -3 and PAFAH2 inh -7.
For CCCNC(=O)COC(=O)c1ccc(Cl)c(S(=O)(=O)N2CCCC2)c1 the results were PAFAH1B2 FP inh 1, ZTA counter 2, PAFAH1B3 FP inh -1, pPAFAH FP inh 9, EBNA-1 inhibitor -1, PAFAH2 inh 34* and PAFAH2 FP conf 16.
`CN1C[C@@H]2[C@@H]3C(=O)N(C)C(=O)[C@@H]3[C@](C)(C1=O)N2C(=O)c1ccc(C(F)(F)F)cc1` gave PAFAH1B2 FP inh 1, PAFAH1B3 FP inh 1 and PAFAH2 inh 2.
Screening C/C(=N/OC(=O)c1ccc(C)cc1)c1cccs1 returned PAFAH1B2 FP inh -3, ZTA counter -22, PAFAH1B3 FP inh -2, pPAFAH FP inh 16, EBNA-1 inhibitor -3, PAFAH2 inh 70* and PAFAH2 FP conf 52*.
`O=C1Nc2ccc(F)cc2C12Nc1ccccc1-c1nnc(SCc3ccccc3F)nc1O2` (centres undefined) gave PAFAH1B2 FP inh 9, ZTA counter -5, PAFAH1B3 FP inh 6, pPAFAH FP inh 5, EBNA-1 inhibitor -12, PAFAH2 inh 35* and PAFAH2 FP conf 15.
`NS(=O)(=O)c1cccc(NC(=O)COC(=O)c2ccccc2C(=O)c2ccccc2)c1` gave PAFAH1B2 FP inh -3, ZTA counter 6, PAFAH1B3 FP inh -4, pPAFAH FP inh 8, PAFAH2 inh 54* and PAFAH2 FP conf 51*.
CCCc1cc(=O)n2[nH]c(-c3ccc(Cl)cc3)cc2n1 was read as PAFAH1B2 FP inh 9, ZTA counter -1, PAFAH1B3 FP inh 0, pPAFAH FP inh 13, EBNA-1 inhibitor -7 and PAFAH2 inh 13.
